The text below walks through data of PubChem BioAssay (NCI).

Common to all, as to assay: NCI-60 one-dose screen, 48 h (100 = growth as untreated, 0 = no growth, -100 = all killed)
Common to all, as to details: 10 µM unless noted

In test [1] the test system is SK-MEL-2 melanoma.
The test system of test [2] is EKVX NSCLC.
Test [3] concerns SN12C renal.
Test [4] has as its system UO-31 renal.
The test system of test [5] is TK-10 renal.
For test [6], the system named is ACHN renal.
Test [7] deals with CAKI-1 renal.
Test [8] concerns A498 renal.
In test [9] the test system is CCRF-CEM leukemia.
For test [10], the system named is MOLT-4 leukemia.
The subject of test [11] is SR leukemia.
For test [12], the system named is RPMI-8226 leukemia.
In test [13] the test system is OVCAR-8 ovarian.
The test system of test [14] is OVCAR-5 ovarian.
Test [15] relates to OVCAR-4 ovarian.
The test system of test [16] is SK-OV-3 ovarian.
The test system of test [17] is IGROV1 ovarian.
Test [18] has as its system OVCAR-3 ovarian.
The test system of test [19] is HS 578T breast.
Test [20] relates to NCI/ADR-RES ovarian.

About 83,000 compounds went through this panel and 20% of them were active in at least one assay; those are over-represented in the sample as a whole.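 Percent growth is the endpoint: 0 to 100 indicates growth inhibition (40 means 60% inhibition), 0 means no net growth, and negative values indicate cell death.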 Unmarked numbers belong to inactive results. Calls of active or inactive are those of the source. The calls were made as follows: active = growth percent below 10; inactive = the rest.

With `Cn1c(NCCc2ccc(O)c(O)c2)nc2c1c(=O)n(Cc1ccc(Br)cc1)c(=O)n2C`, the growth in test [1] is 89.8%; in test [2] it was 79.9%; in test [3], 72.7%; in [4], 30%; in test [5] it was 68.8%; in [6], 32.9%. The growth in test [7] is 74.7%; in test [8] it was 106%; in test [9], 23%; in [10] it was 29.3%; in [11], 61.6%; in test [12] it was 25.6%. The growth in test [13] was 71.9%; in [14], 99.4%; in [15], 53.2%; in test [16], 75.5%; in test [17], 37.7%; in test [18] it was 69.4%. Besides, the growth is 95.3% in [19] and 82.5% in test [20].

With `COC(=O)c1cccc(NC(=O)c2ccc(-c3cccc(N)c3)o2)c1`, the growth in [1] is 98.3%; in test [2], 94.5%; in [3], 94%; in [4], 83%; in test [5] it was 125%; in test [6], 102%. Further, the growth is 91.3% in test [7]; 105% in [8]; 71.7% in test [9]; 85.9% in [10]; 95.8% in test [11]; 78.8% in test [12]. In addition, the growth was 75.7% in [13]; 107% in test [14]; 101% in test [15]; 105% in test [16]; 100% in test [17]; 107% in test [18]. Further, the growth in test [19] was 92.2%; in [20], 99.7%.

For the molecule `COc1ccccc1NS(=O)(=O)c1ccc2oc(SC(C)C)nc2c1`, the growth was 66.4% in [1]; 55.9% in test [2]; 89.3% in test [3]; 73.5% in test [4]; 102% in test [5]; 151% in test [6]. The growth is 71.2% in test [7]; 91.4% in test [8]; 65% in test [9]; 69.6% in test [10]; 54.9% in [11]; 52.2% in test [12]. Further, the growth in test [13] is 83.1%; in [14], 82.1%; in test [15] it was 53%; in [16] it was 114%; in [17], 92.1%; in [18] it was 85.7%. Besides, the growth in test [19] is 95.4%; in test [20], 43.8%.

As for `COc1cccc(/C=C2\SC(=Nc3ccc(NC(C)=O)cc3)NC2=O)c1OC`, the growth in test [1] was 110%; in test [2] it was 103%; in test [3], 94.6%; in test [4], 60.8%; in test [5], 97.7%; in test [6] it was 82.5%. Moreover, the growth in test [7] is 67.9%; in [8] it was 58.7%; in test [9], 97.1%; in test [10] it was 99.2%; in test [11] it was 94.8%; in test [12], 96.7%. In addition, the growth is 93% in [13]; 91.7% in test [14]; 100% in [15]; 91.3% in test [16]; 103% in test [17]; 111% in test [18]. The growth in test [19] is 70.5%; in test [20], 102%.

For `Cc1[nH]c(-c2cc(N)ccc2Cl)c2c1C(=O)CCCC2`, the growth in test [1] is 31%; in test [2] it was 36.5%; in [3], 35%; in test [4] it was 10.1%; in test [5], 1.81% (active); in test [6], 19.8%. In addition, the growth was 2.45% (active) in [7]; 27% in [8]; 52.3% in test [9]; 52.7% in [10]; 44.8% in test [11]; 12.7% in [12]. Also, the growth is 22.2% in test [13]; 49.3% in test [14]; 36.4% in test [15]; 11.7% in [16]; 20.6% in test [17]; 30.4% in test [18]. In addition, the growth in test [19] was 7.36% (active); in test [20], 33%.

For `CC(O)CN1CC(O)=C(c2nc3ccccc3s2)C1=N` (stereo not given), the growth is 95.1% in test [1]; 108% in test [2]; 103% in [3]; 90.3% in test [4]; 131% in test [5]; 228% in [6]. The growth is 101% in test [7]; 116% in test [8]; 97.4% in [9]; 103% in test [10]; 93.1% in test [11]; 101% in test [12]. Besides, the growth in [13] was 116%; in test [14], 93.9%; in test [15] it was 106%; in test [16] it was 113%; in [17] it was 99%; in test [18], 117%. Further, the values for the growth in test [19] and in [20] were 104% and 85.1%, respectively.

As to `COc1ccc(C2CC(c3ccc4ccccc4c3)=NN2/C=C2\SC(=S)N(NC(=O)Cc3ccccc3Nc3c(Cl)cccc3Cl)C2=O)cc1` (stereo not given), the growth in test [1] is 38.8%; in test [2], 40.2%; in [3], 31.7%; in test [4], 11.8%; in test [5] it was 48.7%; in test [6], 47.4%. Further, the growth in [7] is 31.5%; in [8] it was -0.474% (active); in test [9], 6.24% (active); in test [10], 13.9%; in [11], 20.8%; in test [12], -10.1% (active). The growth in [13] is 34.6%; in test [14], 56.8%; in test [15], 70%; in [16] it was 41.9%; in test [17], 33.1%; in [18] it was 2.15% (active). The results for the growth in test [19] and in [20] were 13.3% and 9.39% (active), respectively.

In the case of `CSc1ccc(-c2n[nH]nc2-c2cc3ccccc3s2)cc1`, the growth in test [1] was 33%; in [2], 73.2%; in test [3], 59.9%; in test [4] it was 52.3%; in test [5], 84.2%; in [6] it was 64.7%. In addition, the growth in test [7] was 49.1%; in test [8], 46.8%; in test [9], 52.6%; in [10] it was 10.1%; in test [11] it was 24.9%; in [12] it was 40.1%. Moreover, the growth in test [13] is 59.3%; in test [14] it was 95.3%; in test [15] it was 75.8%; in test [16], 52.7%; in test [17], 46.4%; in test [18], 26.5%. In addition, the growth was 58.5% in test [19] and 22.8% in test [20].

As for `CN(Cc1cc(Cl)cc(Cl)c1O)Cc1cc(Cl)cc(Cl)c1O`, the growth in test [1] is 93.5%; in test [2], 83.6%; in test [3] it was 71.1%; in test [4], 46.2%; in [5], 61.4%; in test [6], 52.8%. Further, the growth in test [7] was 42.9%; in test [8] it was 89.6%; in [9] it was 48.7%; in test [10], 47.7%; in [11], 62.6%; in test [12], 70.7%. Also, the growth in test [13] is 63.6%; in [14] it was 89.8%; in [15] it was 40.2%; in test [16], 78.3%; in [17], 54.2%; in test [18], 49.1%. The growth in test [19] was 92.8%; in [20], 62.4%.

With `CCCCN1CCCn2c1nc1c2c(=O)n(CCC)c(=O)n1CCC`, the growth is 90.1% in test [1]; 97.2% in [2]; 93.2% in [3]; 76.8% in [4]; 97.1% in test [5]; 88.4% in test [6]. Moreover, the growth was 89.1% in [7]; 80.2% in test [8]; 104% in [9]; 103% in [10]; 67.1% in test [11]; 110% in test [12]. Moreover, the growth in test [13] is 102%; in test [14] it was 105%; in test [15], 101%; in [16] it was 101%; in test [17] it was 110%; in [18], 94.8%. Also, the growth in [19] is 96.4%; in test [20], 99.8%.

In the case of `O=C(NCCN1CCOCC1)Nc1ccc(-c2cc3c(Nc4ccc(Oc5cccc(C(F)(F)F)c5)c(Cl)c4)ncnc3s2)cc1`, the growth in [1] was 32%; in [2] it was 20.8%; in [3], 42.9%; in [4], -35.8% (active); in test [5], 49.8%; in test [6] it was 11.8%. The growth in test [7] is 8.01% (active); in test [8], 40.3%; in test [9], 3.33% (active); in test [10], -4.36% (active); in test [11] it was 4.83% (active); in test [12], -14.8% (active). In addition, the growth is 41.1% in test [13]; 36.2% in test [14]; 39.2% in [15]; 24.5% in test [16]; 28.3% in test [17]; 41.1% in [18]. In addition, the growth in [19] is -3.09% (active); in [20], 77.2%.

For `O=c1nc2oc3ccc4ccccc4c3cc-2s1`, the growth is 31.9% in test [1]; 46.1% in [2]; 41.1% in test [3]; 46.9% in test [4]; 54.7% in test [5]; 41% in test [6]. For the same molecule, the growth is 22.1% in test [7]; -1.24% (active) in [8]; 13.7% in [9]; 25.1% in test [10]; 24.3% in [11]; 14.7% in test [12]. Also, the growth was 29.8% in test [13]; 53.3% in test [14]; 62.5% in test [15]; 28.5% in test [16]; 37.2% in [17]; 6% (active) in test [18]. For the same molecule, the growth in test [19] was 3.65% (active); in test [20], 91.1%.

In the case of `O=C(Nc1ccc(Cl)cc1)c1cc2cc(F)ccc2cc1O`, the growth is 6.39% (active) in test [1]; 17% in test [2]; 7.85% (active) in test [3]; 12.6% in [4]; 17.7% in [5]; 3.91% (active) in test [6]. Further, the growth is 12% in test [7]; -43.4% (active) in [8]; 15.6% in test [9]; 7.89% (active) in test [10]; 4.79% (active) in test [11]; -8.91% (active) in test [12]. The growth in [13] was 8.21% (active); in [14] it was 29.9%; in [15] it was 26.4%; in [16] it was -18.7% (active); in test [17], 42.5%; in test [18], 23%. Further, the growth in test [19] was 18.6%; in test [20] it was 4.6% (active).

For the molecule `COc1cc(/C=C/c2cc(/C=C/c3ccc(O)c(OC)c3)n(-c3c(C)cccc3C)c(=O)n2)ccc1O`, the growth was -6.04% (active) in test [1]; 17.7% in test [2]; 11.6% in test [3]; 1.61% (active) in test [4]; 27.4% in [5]; 6.48% (active) in test [6]. Further, the growth in test [7] is 17.2%; in test [8], -6.94% (active); in test [9], 7.03% (active); in [10], 6.55% (active); in [11] it was 0.0669% (active); in test [12] it was -27.4% (active). Besides, the growth in test [13] is 0.393% (active); in test [14] it was 9.05% (active); in test [15], 3.15% (active); in [16], -37.7% (active); in test [17] it was 9.72% (active); in test [18], 5.84% (active). For the same molecule, the growth is -4.97% (active) in test [19] and 12.6% in test [20].
